CYP2C19 inh: blocks human cytochrome P450 2C19 | AID 778 | 96,000 tested, 21% active | CYP2C19 Supersomes, luciferin-H EGE luminescence, 30 min | inhibition, % at 5 µM;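 active means CYP2C19 inhibition above a set limit at 5 µM in the primary screen, cut at about 50% in these data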
CYP2C9 act: increases human cytochrome P450 2C9 activity; activation factor at 5 µM; recombinant CYP2C9, luciferin-H conversion, luminescence; active compounds read high; factor 1 = untreated enzyme, 0 = blocked; 96,000 tested, 1.4% active;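 active means activation factor of 2 or more for CYP2C9 at a 5 µM dose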
CYP2C19 activ: activators of human cytochrome P450 2C19; recombinant CYP2C19, luciferin-H EGE luminescence; active compounds read high; 0 = fully inhibited enzyme, 1 = untreated enzyme; activation factor at 5 µM; 96,000 tested, under 10 active; AID 1025;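 active means activation factor of at least 2 at 5 µM in the primary screen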
Cav3 T inh: human Cav3.2 channel inhibition, primary screen; O95180; Cav3.2-expressing cells, Fluo-4 calcium fluorescence FDSS; active compounds read low; B-score at 10 µM; 100,000 tested, 4% active; AID 449739;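 active means single-dose well whose peak fluorescence ratio is a statistical outlier from its plate by either plate-standardised score or position-corrected B-score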
CYP2C9 inh: inhibitors of human CYP2C9. P11712. AID 777. CYP2C9 Supersomes, luciferin-H conversion, luminescence. inhibition, % at 5 µM. 96,000 tested, 20% active;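 active means blocking of liver enzyme CYP2C9 beyond about 50% at 5 µM, limit read from the data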
Pyk2 oligo antag: Pyk2 (human) oligomerization antagonism; Q293 cells, Pyk2 FERM NanoBiT luminescence; active compounds read low; 99,000 tested, 0.83% active; Q14289; AID 1347419; z-score (the deposit names both 25 µM and 10 µM);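 active means Z-score of -3 or lower, scaled per plate to the spread of control and sample wells; inactive means z-score above -3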;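 further: negative z-score means lost luminescence so less FERM oligomerization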
Target sequence (Q14289 whole entry, looked up): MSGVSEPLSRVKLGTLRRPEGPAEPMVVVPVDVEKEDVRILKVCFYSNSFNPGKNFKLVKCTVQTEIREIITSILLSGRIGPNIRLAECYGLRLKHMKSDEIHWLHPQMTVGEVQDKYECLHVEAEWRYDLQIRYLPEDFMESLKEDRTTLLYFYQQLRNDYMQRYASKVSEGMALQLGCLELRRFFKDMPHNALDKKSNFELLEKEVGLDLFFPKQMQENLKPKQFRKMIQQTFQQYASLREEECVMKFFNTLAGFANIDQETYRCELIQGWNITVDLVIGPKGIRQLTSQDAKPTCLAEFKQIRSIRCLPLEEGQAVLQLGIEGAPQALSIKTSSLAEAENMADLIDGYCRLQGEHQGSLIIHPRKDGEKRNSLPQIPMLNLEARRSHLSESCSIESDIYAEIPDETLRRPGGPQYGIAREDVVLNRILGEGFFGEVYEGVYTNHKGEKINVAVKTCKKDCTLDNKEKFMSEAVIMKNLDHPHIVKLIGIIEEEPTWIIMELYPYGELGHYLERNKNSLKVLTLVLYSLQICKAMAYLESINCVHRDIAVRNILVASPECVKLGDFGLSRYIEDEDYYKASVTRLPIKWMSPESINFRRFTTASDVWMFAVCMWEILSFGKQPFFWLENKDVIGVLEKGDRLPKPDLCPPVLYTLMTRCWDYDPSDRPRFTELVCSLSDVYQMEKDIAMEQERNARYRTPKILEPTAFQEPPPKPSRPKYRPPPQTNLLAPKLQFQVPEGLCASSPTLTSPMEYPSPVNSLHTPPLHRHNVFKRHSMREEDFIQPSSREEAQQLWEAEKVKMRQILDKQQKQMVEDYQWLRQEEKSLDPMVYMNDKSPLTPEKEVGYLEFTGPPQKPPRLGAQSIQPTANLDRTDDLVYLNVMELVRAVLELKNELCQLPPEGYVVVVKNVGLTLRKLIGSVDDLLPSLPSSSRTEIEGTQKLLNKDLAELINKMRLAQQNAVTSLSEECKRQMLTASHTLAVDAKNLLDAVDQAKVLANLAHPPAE
Hits are given with their value; i = inactive; nt = no result given. Only some compounds are listed: those with a hit (about 27% of all), similar ones and a draw of the others.

SMILES | CYP2C19 inh | CYP2C9 act | CYP2C19 activ | Cav3 T inh | CYP2C9 inh | Pyk2 oligo antag
O=C(CSc1nnnn1-c1ccc2c(c1)OCO2)NCc1ccccc1 | 92.5 | i | i | i | i | i
O=C(OCC(=O)N1CCc2ccccc21)c1ccccc1 | i | i | i | i | i | i
CN(C)c1nc(Cl)nc(NCCOc2ccccc2)n1 | nt | nt | nt | nt | nt | i
COc1ccc(Cc2nnc(SCC(=O)NC(C)c3ccccc3)o2)cc1 (centres undefined) | i | i | i | i | i | i
Cn1cnnc1SCC(=O)Nc1sc2c(c1C(N)=O)CCC2 | i | i | i | i | i | i
CN(C)c1ccc(-c2nnn(CC(=O)N3c4ccccc4CCc4ccccc43)n2)cc1 | 71 | i | i | i | 77 | i
CCOc1ccc(S(=O)(=O)N(C)CCO)cc1-c1nc2c(C(C)(C)C)nn(C)c2c(=O)[nH]1 | 64 | i | i | nt | 67 | i
COc1ccc2cc(CN(CC3COCCO3)S(=O)(=O)c3ccc(Cl)cc3)c(=O)[nH]c2c1 (centres undefined) | i | i | i | i | 60 | i
CCOC(=O)c1c(-c2ccccc2)csc1NC(=O)c1cccc(N2C(=O)CCC2=O)c1 | i | i | i | i | 84 | i
Cc1ccc(/C(O)=C2\C(=O)C(=O)N(c3cc(C)on3)C2c2cccc(Cl)c2)cc1 (centres undefined) | i | i | i | -3.1 | i | i
CC1(C)C2CCC1(C)C(NC(=O)CCN1CCCCC1)C2 (centres undefined) | i | i | i | i | 62 | i
O=C(COC(=O)C1=Cc2ccccc2OC1)NC1CCCC1 | i | i | i | i | i | i
Cn1c(NCC(O)c2ccccc2)nc2c1c(=O)n(Cc1ccc(Cl)c(Cl)c1)c(=O)n2C (centres undefined) | nt | nt | nt | i | nt | i
Cc1csc(-c2cnn(-c3ccccc3)c2NC(=O)c2ccc(C(F)(F)F)cc2)n1 | i | i | i | i | i | i
CCCNC(=O)C1CC(c2cccc(F)c2)=NO1 (centres undefined) | nt | nt | nt | i | nt | nt
CCCn1cc(SCC(=O)Nc2ccc3c(c2)OCO3)c2ccccc21 | 74.3 | i | i | -4.55 | 76.7 | nt
COC(=O)CSc1nnc(CNC(=O)c2ccc(OC)cc2OC)n1C | i | i | i | i | i | i
CCOc1ccc(NC(=O)CN(c2ccc(OC)cc2)S(C)(=O)=O)cc1 | i | i | i | i | i | i
O=C(NCc1ccccc1)C12CC3CC(CC(C3)C1)C2 | i | i | i | i | i | i
CCOc1ccccc1N1CCN(C(=O)c2cc3c(s2)CCC3)CC1 | i | i | i | i | i | i
CCOC(=O)N1CCC(NC(=O)CN2C(=O)CSc3ncccc32)CC1 | i | i | i | i | i | nt
Cc1ccc(-c2noc(CSc3nnc(Cc4ccccc4)n3-c3cccc(C)c3)n2)cc1 | 82.4 | i | i | i | i | i
COc1ccc(CSc2nnnn2C)cc1F | 72.4 | i | i | i | i | i
COc1ccc(C)cc1NC(=O)CN1CCN(c2ccccc2F)CC1 | 69.7 | i | i | nt | i | i
CC(=O)c1ccc(N2CCC(c3cc(-c4ccc(Cl)cc4)n[nH]3)CC2)c([N+](=O)[O-])c1 | 56.3 | i | i | i | 56.9 | i
SMILES | CYP2C19 inh | CYP2C9 act | CYP2C19 activ | Cav3 T inh | CYP2C9 inh | Pyk2 oligo antag
CC(C)CC(=O)NC(=S)Nc1ccc(NC(=O)c2cccs2)cc1 | i | i | i | i | i | i
Cc1c(C(=O)NC(C)C)sc2ncn(CC(=O)N3CCC(C)CC3)c(=O)c12 | i | i | i | i | 62.6 | i
CC1CCN(S(=O)(=O)c2cccc(-c3nnc(-c4cccnc4)o3)c2)CC1 | i | i | i | i | i | i
CCOC(=O)c1cnc(SC)nc1Oc1cccc(NC(=O)c2ccc(Cl)cc2)c1 | i | i | i | i | i | i
O=C1C=C(N2CCOCC2)CCC1 | nt | nt | nt | i | nt | nt
Cc1ccc(-c2noc(CCC(=O)NCCCN3CCN(c4cccc(Cl)c4)CC3)n2)cc1 | i | i | i | i | 74 | i
CCOC(=O)Cc1c(C)nc2c(-c3ccccc3OC)c(C)nn2c1C | i | i | i | i | i | i
COc1ccc(N(C(=O)c2ccc(Br)o2)C2C=CS(=O)(=O)C2)cc1 (centres undefined) | i | i | i | i | i | i
Cc1noc(C)c1S(=O)(=O)N1CCC(Cc2ccccc2)CC1 | i | i | i | i | 59 | i
COC(=O)C(C)Sc1nnc(-c2ccncc2)o1 (centres undefined) | 89.3 | i | i | i | i | i
O=C(OCc1ccccc1)c1ccc2c(c1)-c1ccccc1C2=O | i | i | i | i | 55.3 | i
Cc1ccc(C)c(NC(=O)CS(=O)(=O)c2c[nH]c3ccccc23)c1 | 70 | 3.1 | i | i | i | i
O=C(NC1(C(F)(F)F)C(=O)Nc2c1c(=O)[nH]c(=O)n2Cc1ccco1)C1CC1 (centres undefined) | nt | nt | nt | i | nt | i
CN/S(=N/S(=O)(=O)c1ccccc1)c1ccc(C)cc1 (centres undefined) | 76 | i | i | i | i | i
COC(=O)[C@@H]1[C@H](CCc2ccccc2)NC(=O)N(Cc2ccccc2)[C@@H]1C | nt | nt | nt | i | nt | nt
COc1ccccc1C(=O)Nc1sc2c(c1C(=O)NCc1ccco1)CCCC2 | i | i | i | i | 84 | i
O=C(Nc1ccc2c(c1)OCCO2)NC1CCCCC1 | i | i | i | i | i | i
CC(C)(C)N=C1NC(=NC(C)(C)C)c2ccccc21 | i | i | i | i | i | i
CCN(C(C)=O)c1nnc(CSc2nc3ccccc3s2)s1 | 88.4 | i | i | i | i | i
COc1cccc(NS(=O)(=O)c2nc3nc(C)cc(C)n3n2)c1 | i | i | i | i | i | nt
Cc1ccc(-n2c(C)cc(C(=S)N3CCOCC3)c2C)cc1C | 87 | i | i | i | i | i
CCCCNS(=O)(=O)c1ccc2nc(SCC(=O)c3ccc(C#N)cc3)[nH]c2c1 | 74 | i | i | i | 88 | i
COc1ccc(S(=O)(=O)N2CCC(C(=O)NCc3ccco3)CC2)cc1 | i | i | i | i | i | i
Cc1scc(C(=O)N/N=C/c2ccc(OCC(C)C)cc2)c1C | 72 | i | i | -4.3 | 82 | i
Cc1ccccc1NS(=O)(=O)c1ccc(C)c(C(N)=O)c1 | 90 | i | i | i | i | i
CCOc1ccc(NC(=O)c2cccc3c2C(=O)N(Cc2cccnc2)C3)cc1 | i | i | i | i | 77 | i
c1ccc(CC2CCN(c3nnnn3-c3ccccc3)CC2)cc1 | 63 | i | i | nt | 54 | i
Cc1ccc(S(=O)(=O)Nc2cc(Cl)c(O)cc2C)cc1 | 98 | 2.3 | i | i | i | i
CCCc1nc(S(=O)(=O)Cc2ccc(Cl)cc2Cl)n[nH]1 | 73 | i | i | i | i | i
COc1ccc(OC)c2sc(NC(=O)c3ccc(S(=O)(=O)N4CCOCC4)cc3)nc12 | i | i | i | i | i | nt
